# From the supplement of paper PMC6555819
# Key:
# Assay in all cases: PBM binding z-score (relative to random genomic background probes); higher = stronger binding; sequences stand for … in GC…GCGATTGACAGCGTAGAATGAAGG
# [1] = system: FXR:RXRa (NR concentration 270 nM, RXRa partner concentration 90 nM)
# In short: (§1)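 Binding z-scores were set against random background probes. The data came from custom Agilent 4×180K protein-binding microarrays carrying double-stranded probes with 34-nt variable regions, incubated 1 h with ligand-free nuclear receptor dimers. Partner-specific antibodies detected binding, and scanned fluorescence was regression-normalized.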
# [2] = system: LXRa:RXRa (NR concentration 270 nM, RXRa partner concentration 90 nM)
# In short: as §1
# [3] = system: LXRa homodimer (NR concentration 270 nM)
# In short: as §1
# [4] = system: LXRb:RXRa (NR concentration 270 nM, RXRa partner concentration 90 nM)
# In short: as §1
# [5] = system: LXRb homodimer (NR concentration 270 nM)
# In short: as §1
# [6] = system: PPARa:RXRa (NR concentration 270 nM, RXRa partner concentration 90 nM)
# In short: as §1
# [7] = system: PPARg:RXRa (NR concentration 180 nM, RXRa partner concentration 90 nM)
# In short: as §1
# [8] = system: PPARg:RXRa 270nM:90nM, anti-RXR (NR concentration 270 nM, RXRa partner concentration 90 nM)
# In short: as §1
# [9] = system: PPARg:RXRa 30nM:10nM, anti-RXR (NR concentration 30 nM, RXRa partner concentration 10 nM)
# In short: as §1
# [10] = system: PPARg:RXRa 90nM:30nM, anti-RXR (NR concentration 90 nM, RXRa partner concentration 30 nM)
# In short: as §1
# [11] = system: PPARg:RXRa DBDmut IVT, anti-RXR (DBD mutation: RXRa K156A/R161A, NR concentration 270 nM, RXRa partner concentration 90 nM)
# In short: as §1
# [12] = system: PPARg:RXRa IVT, anti-PPARg (NR concentration 270 nM, RXRa partner concentration 90 nM)
# In short: as §1
# [13] = system: PPARg DBDmut:RXRa IVT, anti-PPARg (DBD mutation: PPARg1 K132A/R137A, NR concentration 270 nM, RXRa partner concentration 90 nM)
# In short: as §1
# [14] = system: PPARg DBDmut IVT, anti-PPARg (DBD mutation: PPARg1 K132A/R137A, NR concentration 270 nM)
# In short: as §1
# [15] = system: PPARg homodimer (NR concentration 180 nM)
# In short: as §1
# [16] = system: PXR:RXRa (NR concentration 270 nM, RXRa partner concentration 90 nM)
# In short: as §1
# [17] = system: PXR homodimer (NR concentration 270 nM)
# In short: as §1
# [18] = system: RARa:RXR (NR concentration 270 nM, RXRa partner concentration 90 nM)
# In short: as §1
# [19] = system: RARa homodimer (NR concentration 270 nM)
# In short: as §1
# [20] = system: RARb:RXRa (NR concentration 270 nM, RXRa partner concentration 90 nM)
# In short: as §1
Sequence,PBM binding z-score [1],PBM binding z-score [2],PBM binding z-score [3],PBM binding z-score [4],PBM binding z-score [5],PBM binding z-score [6],PBM binding z-score [7],PBM binding z-score [8],PBM binding z-score [9],PBM binding z-score [10],PBM binding z-score [11],PBM binding z-score [12],PBM binding z-score [13],PBM binding z-score [14],PBM binding z-score [15],PBM binding z-score [16],PBM binding z-score [17],PBM binding z-score [18],PBM binding z-score [19],PBM binding z-score [20]
GGAATGAGGGCAAAGTTGATAGCATCTGTCGACG,1.58,1.26,-0.314,1.11,-0.0126,4.51,7.74,7.45,6.47,8.36,5.52,4.71,1.48,0.0505,0.811,1.43,0.53,1.95,0.171,2.36
CCTAGTTGATCAGGAGGTCACACACCGGATATGA,3.48,3.95,3.16,3.71,1,4.19,2.24,2.78,1.24,1.99,0.771,2.22,0.83,0.641,4.38,4.62,1.79,5.02,2.57,3.46
ATATGTAGGTTATCGGGTCATTCAGTTTGCGCAT,2.98,3.41,2.11,3.16,1.34,4.62,6.73,6.32,3.96,5.64,7.56,7.99,3.73,2.54,2.67,3.75,7.33,3.54,1.75,2.56
TCTCGGAAGACACGAAAGGTCAGAGCTCGACATC,2.36,3.38,1.85,3.1,0.242,3.61,0.772,2.46,3.29,2.35,2,1.27,0.544,-0.207,3.09,3.58,0.388,4.27,1.14,3.73
CCTACTGAGCCAAAGGTCATTGATTCCAATGCTC,5.45,5.55,4.66,5.13,2.18,5.53,8.72,8.74,7.32,9.2,1.79,3.91,0.27,0.224,5.35,5.49,2.67,5.91,2.36,4.57
AGAATGAGGTTAGTAAGATCAGGGAATTGCGGTC,0.169,0.283,-0.393,0.342,-0.18,1.6,1.07,1.06,0.16,0.634,2.97,2.49,0.854,-0.148,0.454,0.1,0.333,0.331,0.721,1.22
CGTCCAAGGTCAGAGCGGTCAGTGAATGCCGAGT,4.97,4.15,1.27,2.69,-0.231,3.86,1.33,2.69,0.148,1.42,2.63,2.2,-0.349,0.202,2.18,3.25,2.78,3.14,0.595,4.58
CTCGAAAGGTCGTGCTCAGCTGAGTATACCAAAC,4.95,3.96,-0.247,3.26,0.329,4.67,2.52,3.89,0.929,2.38,0.87,1.49,0.246,0.618,1.59,2.99,-0.206,3.49,0.13,3.72
TCTAGCAGGCCAGAGGGTCACTCAGGAGGTACGG,1.25,1.15,-0.544,0.792,-1.23,2.35,1.43,2.66,2,2.55,1.15,0.889,-0.476,-0.637,0.195,1.35,-0.32,2.12,-0.425,2.28
